nsP2pro inh = CHIKV nsP2 protease inhibition, primary qHTS. Q8JUX6. FRET peptide cleavage, nsP2pro, fluorescence 1 h. Potency, µM (highest dose often 24.9 µM), for the others: at the top dose activity change, negative = inhibition, most hits filed as inhibitors. hit rate 1.1% among 31,000; note: nearly all actives have a fitted effect of over 60% in size
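FRET cleavage of 2.5 uM peptide 2 by 150 nM CHIKV protease domain at pH 8.0 (Tris, Tween 20). Compounds at 7 concentrations (up to 25 uM) preincubated 15 min. Fluorescence read after 1 h at room temperature.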
CHIKV nsP2 cell = secondary cell-based test for CHIKV nsP2 protease inhibitors | Potency, µM (highest dose often 51.1 µM), for inactives: at the top dose activity change, negative = inhibition, most hits filed as inhibitors | shares compounds with nsP2pro inh | cell-based CHIKV nsP2 protease reporter assay | hit rate 10% among 450; note: nearly all actives have a fitted effect of over 70% in size
CHIKV NSP2 FL = inhibits full-length CHIKV NSP2 enzyme; shares compounds with nsP2pro inh; Full-length CHIKV NSP2 protease enzymatic counterscreen; Potency, µM (series often up to 50.7 µM), for the others: top-dose activity change, negative = inhibition, usual class: inhibitors; hit rate 39% among 410; AID 1964101; note: nearly all actives have a fitted effect of over 65% in size
Furin counter = selectivity counter-screen for CHIKV nsP2 protease inhibitors: human furin; shares compounds with nsP2pro inh; Recombinant human furin enzymatic counterscreen, fluorogenic substrate; hit rate 6% among 410; Potency, µM (titrated, usually from 50.6 µM), without a hit: top-dose activity change, negative = inhibition, usual class: inhibitors
NS23 peptide cs = selectivity test for CHIKV nsP2 protease inhibitors: endogenous NS2/3 peptide; shares compounds with nsP2pro inh; Purified CHIKV nsP2 protease, endogenous NS2/3 peptide cleavage; Potency, µM (top dose mostly 51 µM), for the others: at the highest dose activity change, negative = inhibition, hits mostly inhibitors; hit rate 34% among 410; AID 1964103; note: nearly all actives have a fitted effect of over 55% in size
Papain cs = papain protease inhibition, counterscreen for nsP2pro inhibitors. Potency, µM (titrated, usually from 51 µM), inactives show top-dose activity change, negative = inhibition, usual class: inhibitors. AID 1964104. hit rate 5% among 410. purified papain protease activity, enzymatic inhibition. shares compounds with nsP2pro inh
Target sequence (P00784 whole entry, looked up): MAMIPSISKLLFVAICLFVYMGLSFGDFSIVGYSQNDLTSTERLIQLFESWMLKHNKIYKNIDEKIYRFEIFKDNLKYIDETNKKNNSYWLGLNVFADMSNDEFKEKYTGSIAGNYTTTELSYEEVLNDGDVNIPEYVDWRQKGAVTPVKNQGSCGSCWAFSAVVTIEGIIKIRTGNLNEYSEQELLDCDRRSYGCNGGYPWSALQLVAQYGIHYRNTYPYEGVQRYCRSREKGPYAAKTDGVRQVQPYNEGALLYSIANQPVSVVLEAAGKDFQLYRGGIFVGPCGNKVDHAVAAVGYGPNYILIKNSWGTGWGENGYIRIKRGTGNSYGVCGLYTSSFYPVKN
nsP2pro confirm = CHIKV nsP2 protease inhibition, confirmatory qHTS; shares compounds with nsP2pro inh; CHIKV nsP2 protease enzymatic activity, qHTS; Potency, µM (doses to about 25.5 µM), for inactives: at the top dose activity change, negative = inhibition, hits mostly inhibitors; hit rate 43% among 410; note: nearly all actives have a fitted effect of over 75% in size
HCV NS3 4A cs = inhibits HCV NS3/4A protease in an nsP2pro selectivity counterscreen; shares compounds with nsP2pro inh; HCV NS3/4A protease biochemical counterscreen; Potency, µM (doses to about 50.9 µM), actives largely listed as inhibitors; hit rate 20% among 410; note: nearly all actives have a fitted effect of over 55% in size
Active calls of the source: *; i = inactive; ? = inconclusive; [ ] = another dose, or the depositor's remark. This is one part of a sample in which hits are shown more often than they occur. Calls come from the whole dose curve. % is set by controls: 0 for no effect and ±100 for the full control effect; potency is the fitted concentration of half-maximal effect.

SMILES | nsP2pro inh | others
Cc1cccc(-n2cnc3cc(C(=O)N4CCCCCC4)ccc32)c1 | -1%
CC(C)S(=O)(=O)N1CCC(N(Cc2cccnc2)C2CCOCC2)CC1 | 2%
Cc1ccnc(NC(=S)N2CCC(c3cccc(C(F)(F)F)c3)CC2)c1 | 2%
C=C(C)[C@@H]1CC[C@]2(C)CC[C@]3(C)[C@H](CC[C@@H]4[C@@]5(C)CC[C@H](O)C(C)(C)[C@@H]5CC[C@]43C)[C@@H]12 | -22%[10 µM]
OCCc1ccc(O[C@@H]2O[C@H](CO)[C@@H](O)[C@H](O)[C@H]2O)cc1 | -6%
O=c1c(NS(=O)(=O)c2cccc(F)c2)ccc2n1C[C@H]1C[C@@H]2CN(S(=O)(=O)c2ccccc2)C1 | 18%
Cc1ccsc1[C@@H]1CCN(Cc2ccc(-c3ccn[nH]3)o2)C[C@H]1O | 3.5µM* | CHIKV nsP2 cell=?;CHIKV NSP2 FL=?;Furin counter=0%;NS23 peptide cs=?;Papain cs=-3%;nsP2pro confirm=8µM*;HCV NS3 4A cs=?
COc1ccc(C2(C(=O)N3CCCC(Cn4c(C)nc5cccnc54)C3)CCCCC2)cc1 (centres undefined) | i
O=C(Cc1ccccc1)NCc1ccnc2[nH]ccc12 | -1%[39.2 µM]
O=S(=O)(Nc1cc(Cl)c(Oc2cnc3ccccc3c2)c(Cl)c1)c1ccc(Cl)cc1Cl | 3%
c1cc(-c2n[nH]c(CC3CCNC3)n2)ccn1 (centres undefined) | i
Cc1ccc(CNc2ncnc3ccc(-c4oc(-c5ccccc5)nc4C)cc23)o1 | i
CCc1nc2c(NS(=O)(=O)c3cccnc3)cccn2n1 | -7%
CCC(CC)O[C@@H]1C=C(C(=O)O)C[C@H](N)[C@H]1NC(C)=O | 9%
O=c1c(NS(=O)(=O)Cc2ccccc2)ccc2n1C[C@H]1C[C@@H]2CN(S(=O)(=O)c2ccccc2)C1 | ? | CHIKV nsP2 cell=6%;CHIKV NSP2 FL=?;Furin counter=-5%;NS23 peptide cs=?;Papain cs=-3%;nsP2pro confirm=?;HCV NS3 4A cs=?
CCOC(=O)N1CCc2c(sc(NCc3cccs3)c2C(=O)Nc2cc(OC)ccc2OC)C1 | 11µM*
Cc1cc(OCC(O)CN2CCN(c3cccc(Cl)c3)CC2)ccc1Cl (centres undefined) | 11µM*
CCOC(=O)c1nnc(N[S+](=O)([O-])c2ccc(NC(=O)Cc3ccc(Cl)c(Cl)c3)cc2)s1 | i
O=C(C1CCN(c2nc3ccccc3[nH]2)CC1)N1CCN(c2cccc(Cl)c2)CC1 | 4%
CCCCS(=O)c1sc2nc(-c3cccs3)cc(-c3ccccc3)c2c1N (centres undefined) | 7µM* | CHIKV nsP2 cell=19%;CHIKV NSP2 FL=-24%;Furin counter=-18%;NS23 peptide cs=-23%;Papain cs=?;nsP2pro confirm=14µM*;HCV NS3 4A cs=i
C=C/C=C\CC1=C(C)[C@@H](OC(=O)[C@H]2[C@H](C=C(C)C)C2(C)C)CC1=O | -14%
CSCC[C@H](N)C(=O)N1CCC2(CCC(=O)N(Cc3ccccc3)C2)CC1 | -1%
CCOC(=O)c1noc2ncn(Cc3cccc(C#N)c3)c(=O)c12 | -13%
Cc1cc(C)nc(NC(=S)N2CCN(Cc3cccc4ccccc34)CC2)c1 | -6%
CCCCCCCCCCCCCCCC(=O)OCC=C(C)C=CC=C(C)C=CC1=C(C)CCCC1(C)C | -16%
SMILES | nsP2pro inh | others
O=C(/C=C/c1ccc(O)c(O)c1)O[C@H]1[C@H](O)C[C@](O)(C(=O)O)C[C@H]1OC(=O)/C=C/c1ccc(O)c(O)c1 | 7%
O=S(=O)(Nc1nc(CN2CCOCC2)nc2sc3c(c12)CCC3)c1ccc2c(c1)OCCO2 | i
CN(Cc1ccccc1)C(=O)[C@H](NC(=O)c1cc2cc(NC(=O)c3ccccc3-c3ccc(C(F)(F)F)cc3)ccc2n1C)c1ccccc1 | -4%
C=CCc1cc(OC)c(OC(C)C(O)c2ccc(O)c(OC)c2)c(OC)c1 (centres undefined) | -1%
O=C(NC1CCCCC1)N[C@H]1CO[C@H]2[C@@H]1OC[C@@H]2n1nnnc1-c1ccc2c(c1)OCO2 | 2.8µM* | CHIKV nsP2 cell=-11%;CHIKV NSP2 FL=18µM*;Furin counter=16µM*;NS23 peptide cs=16µM*;Papain cs=-2%;nsP2pro confirm=4.5µM*;HCV NS3 4A cs=?
Cc1cc(C)nc(NC(=S)N2CCN(c3ccc4c(c3)OCO4)CC2)c1 | 4%
CN(CC(=O)Nc1ccc(N2CCOCC2)cc1)Cc1ccccc1O | -1%
CC(C)C1CCC(CO)=CC1/C=C(\CO)C(=O)OCC1(O)CCC(C(C)C)C2C=C(C(=O)O)COC(=O)C21 (centres undefined) | -13%[10 µM]
Cn1nnnc1Sc1ncnc2scc(I)c12 | 2.2µM* | CHIKV nsP2 cell=7.3µM*;CHIKV NSP2 FL=-3%;Furin counter=-4%;NS23 peptide cs=-9%;Papain cs=-6%;nsP2pro confirm=67%;HCV NS3 4A cs=?
O=C(Nc1ccc(OC(F)(F)F)cc1)c1nc2ccccc2nc1N1CCCCC1 | ? | CHIKV nsP2 cell=37%
Cc1ccc(-c2ccc(CNc3nc(-c4ccccc4C(C)C)nc4ccccc34)cc2)cn1 | 3%
COC(=O)c1ccc(O)c2ncc(N(C)C)cc12 | i
CC1(NC(=O)C2CC2)CN(Cc2nc(-c3ccccc3OCc3ccccc3)cs2)C1 | i
CNC(=O)c1cc(C2CC2)nc2onc(C3CCCN3C(=O)NC(C)c3ccccc3)c12 (centres undefined) | i
COc1cc(OC)cc(-c2onc(C)c2C(=O)NCCC(c2ccccc2)c2ccccc2)c1 | 1%
COc1ccc(CN2CCCC3(C2)C(=NC2CCCCC2)NC(=O)N3c2cccnc2)cc1 (centres undefined) | i
Cc1noc([C@@H]2CN(C3CCCCCC3)C[C@H]2CO)n1 | 2%
CCOc1ccc(NC(=O)c2ccc(-c3nc4ccccc4[nH]3)cc2)cc1Cl | 1%
CC1CC2(O)OC(=O)C3=C2C(CCC3)[C@@]12C[C@@H](c1ccoc1)OC2=O (some centres undefined) | ? | CHIKV nsP2 cell=-6%[33.5 µM];CHIKV NSP2 FL=?;Furin counter=-9%[33.5 µM];NS23 peptide cs=?;Papain cs=-10%[33.5 µM];nsP2pro confirm=-38%[16.7 µM];HCV NS3 4A cs=1.8µM*
C=CCCCCCCCCC(=O)O | 4.3µM* | CHIKV nsP2 cell=-4%[17.6 µM];CHIKV NSP2 FL=1.4µM*;Furin counter=?;NS23 peptide cs=?;Papain cs=?;nsP2pro confirm=2.2µM*;HCV NS3 4A cs=i
Cc1nc(C)c(C(=O)N2CCCC(COc3ccccc3C(=O)N3CCCC3)C2)s1 (centres undefined) | -1%

Source: PubChem BioAssay
